The results in this text go back to ChEMBL document CHEMBL3433997, “St. Jude Leishmania screening dataset” (2016).

Holding throughout (type): functional
Test [1] has as its target Solute carrier family 2, facilitated glucose transporter member 1 (Homo sapiens) (UniProt P11166). The test is described as follows: ST_JUDE_LEISH: Cytotoxicity at 2uM final concentration against transgenic Leishmania Mexicana promastigotes LmGLUT1 that are glucose transport deficient and complemented with the human glucose transporter GLUT1. Activity is measured by DNA content using SYBR green in vitro.

Test [2] concerns the target Hexose transporter 1 (Plasmodium falciparum) (UniProt O97467). The test is described as follows: ST_JUDE_LEISH: Cytotoxicity at 2uM final concentration against transgenic Leishmania Mexicana promastigotes LmPfHT that are glucose transport deficient and complemented with the Plasmodium falciparum hexose transporter. Activity is measured by DNA content using SYBR green in vitro.

Test [3] has as its target Glucose transporter (Leishmania mexicana) (UniProt O61059). The test is described as follows: ST_JUDE_LEISH: Cytotoxicity at 2uM final concentration against transgenic Leishmania Mexicana promastigotes LmGT2 that are glucose transport deficient and complemented with the L. Mexicana glucose transporter 2. Activity is measured by DNA content using SYBR green in vitro.

Solute carrier family 2, facilitated glucose transporter member 1 (Homo sapiens), sequence (P11166 whole entry): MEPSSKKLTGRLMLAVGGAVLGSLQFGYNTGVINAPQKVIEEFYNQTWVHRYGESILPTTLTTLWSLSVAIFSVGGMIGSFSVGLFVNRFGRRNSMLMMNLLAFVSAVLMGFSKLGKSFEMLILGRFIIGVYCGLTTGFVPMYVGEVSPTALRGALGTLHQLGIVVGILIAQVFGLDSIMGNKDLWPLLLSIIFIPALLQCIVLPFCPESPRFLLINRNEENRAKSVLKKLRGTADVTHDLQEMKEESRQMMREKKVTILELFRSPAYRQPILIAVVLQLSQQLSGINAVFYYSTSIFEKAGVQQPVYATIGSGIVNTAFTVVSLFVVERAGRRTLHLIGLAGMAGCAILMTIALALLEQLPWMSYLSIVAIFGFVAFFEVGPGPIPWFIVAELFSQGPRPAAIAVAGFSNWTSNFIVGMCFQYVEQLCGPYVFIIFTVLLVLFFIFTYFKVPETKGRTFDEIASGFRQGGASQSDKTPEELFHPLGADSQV

As usually defined, the inhibition is the drop in the measured response relative to a control, in per cent. Consider `O=C(Nc1ccc(OC2CCN(Cc3ccsc3)CC2)c(Cl)c1)c1ccc(F)cc1`, for which the inhibition in test [1] stood at 4.89%; in test [2] it was 2.78%; in test [3], 2.62%.

As for `Oc1ccc(C2CNCCc3c2cc(O)c(OCc2ccccc2)c3Cl)cc1` (stereo not given), the results for the inhibition in test [1], in test [2] and in test [3] were -0.07%, -1.5% and 2.54%, respectively.

Turning to `CNCCCNCc1ccc(-c2ccc(F)c(Cl)c2)o1`, the inhibition in test [1] turned out to be 0.54%; in test [2], 1.28%; in test [3] it was 0.56%.

For the compound `NC(=O)c1ccccc1OCC(=O)Nc1ccc(-c2cccc(-c3nc4cc(C(F)(F)F)ccc4[nH]3)c2)cc1`, the inhibition in test [1] was 2.52%; in test [2], -0.46%; in test [3], 3.74%.

Regarding `COc1ccc2nccc([C@@H](O)CNCCCN(C)CCOc3cc(F)cc(F)c3)c2c1`, the inhibition turned out to be 6.85% in test [1], 7.45% in test [2] and 6.99% in test [3].

Regarding `CN(CCO)Cc1ccc(-c2ccc(NS(=O)(=O)c3cccc4cccnc34)cc2)cc1`, the values for the inhibition in test [1], in test [2] and in test [3] were 75.1%, 81.8% and 80.8%, respectively.

As to `COc1cc(C(=O)Nc2cccc(-c3nc4ccccc4[nH]3)c2)ccc1OC(C)=O`, the inhibition in test [1] was -0.73%; in test [2] it was 2.19%; in test [3], 0.31%.

Consider `COc1ccc(OCCn2cc(C(=O)c3ccco3)c3ccccc32)cc1`, for which the inhibition in test [1] worked out at 3.1%; in test [2], 1.5%; in test [3], 2.42%.

`CN(Cc1cccc(O)c1)C1CCCN(c2cc(NC(=O)c3ccc(F)cc3)ccn2)C1` (stereo not given): the inhibition came out at 3.85% in test [1], 6.05% in test [2] and 5.91% in test [3].

For the compound `COc1cccc(C(C)(C)NC[C@@H](O)[C@H](Cc2ccccc2)NC(=O)c2cc(C3CCCC3)cc(N3CCCCS3(=O)=O)c2F)c1`, the inhibition in test [1] came to 0.16%; in test [2], 2.15%; in test [3] it was 1.09%.

Regarding `CCSc1nc2sc3c(c2c(=O)n1-c1ccccc1)CCN(C)C3`, the inhibition is 0.1% in test [1], 0.76% in test [2] and -0.96% in test [3].

As to `COc1cc2nc(Nc3ccc(C)cc3)nc(Nc3ccc(C)cc3)c2cc1OC`, the inhibition in test [1] was found to be 100%; in test [2], 101%; in test [3], 98.1%.

For the compound `CCOc1ccc(-c2nonc2NC(=O)c2cccs2)cc1OCC`, the figures for the inhibition in test [1], in test [2] and in test [3] were -0.24%, 1.17% and -0.56%, respectively.

As for `Cc1cccc2nc(-c3ccc(-c4ccc(CNCCc5ccncc5)cc4)cc3)[nH]c12`, the inhibition is 13.2% in test [1], 21.1% in test [2] and 10.1% in test [3].

For the compound `CN(Cc1cccc(F)c1)C1CCN(c2cc(NC(=O)c3cccc(F)c3)ccn2)CC1`, the inhibition in test [1] came to 3.06%; in test [2], 3.18%; in test [3] it was 2.7%.

As to `Cc1cc(C(F)(F)F)n2nc(C(=O)N(Cc3cncn3Cc3cccc(F)c3)CC3CC3)cc2n1`, the values for the inhibition in test [1], in test [2] and in test [3] were -0.1%, -0.07% and 2.14%, respectively.

For the compound `COc1ccc2ncc(F)c(CCN3C[C@H](CNCc4cc(F)c5c(c4)NC(=O)CO5)[C@H](O)C3)c2n1`, the inhibition in test [1] was 3.52%; in test [2] it was 4.83%; in test [3], 0.92%.

`O=c1cc(NCCCNCc2cc3c(Cl)cc(Cl)cc3[nH]2)[nH]c2ccccc12`: the inhibition in test [1] is -0.67%; in test [2], -0.16%; in test [3], -0.14%.

Turning to `FC(F)(F)c1ccc2[nH]c(-c3cccc(-c4ccc(CNCC5CCCO5)cc4)c3)nc2c1` (stereo not given), the inhibition in test [1] was 11.3%; in test [2], 8.39%; in test [3] it was 6.46%.

Regarding `COCCn1c(-c2cccc(Cl)c2)nn(-c2ccc([N+](=O)[O-])cc2C#N)c1=S`, the inhibition is 3.84% in test [1], -0.81% in test [2] and 3.5% in test [3].

With `N#Cc1ccc(N2CCN(C(=O)c3cccc(-c4noc(C(F)(F)F)n4)c3)CC2)nc1`, the results for the inhibition in test [1], in test [2] and in test [3] were 0.27%, 0.91% and -0.23%, respectively.

In the case of `CN1CCN(c2ccnc3ccc(NC(=O)Cc4ccc(Br)c5ccccc45)cc23)CC1`, the values for the inhibition in test [1], in test [2] and in test [3] were 0.81%, 0.37% and 2.02%, respectively.

With `COc1ccc(S(=O)(=O)NCC2CCCN(CCCCCNC(=O)/C=C/c3ccc(Cl)c(Cl)c3)C2)cc1` (stereo not given), the inhibition came out at 0.97% in test [1], 0.66% in test [2] and 3.47% in test [3].

`CCC[C@@H](C(=O)NCCc1cccc(OC)c1)N1C(=O)c2c(ccc(OC)c2OC)C1C(=O)Nc1c(C)cccc1C` (stereo not given in full): the inhibition in test [1] worked out at 0.5%; in test [2], 0%; in test [3] it was 0.1%.

For `CCOCCCn1c(=N)c(C(=O)NCc2ccc(F)cc2)cc2c(=O)n3cccc(C)c3nc21`, the figures for the inhibition in test [1], in test [2] and in test [3] were 4.22%, 10.1% and -1.34%, respectively.

Regarding `NC1CCCN(Cc2cccc(-c3ccc(-c4nc5ccccc5[nH]4)s3)c2)C1` (stereo not given), the results for the inhibition in test [1], in test [2] and in test [3] were 0.99%, 0.63% and 1.78%, respectively.

`COc1ccc(CCNCCCCCCNCCc2ccc(-c3ccccc3)cc2)cc1OC`: the inhibition in test [1] stood at 92.8%; in test [2], 94.9%; in test [3], 49.7%.

In the case of `Cc1cccc2nc(-c3cccc(-c4ccc(NC(=O)NCc5cccc(F)c5)cc4)c3)[nH]c12`, the inhibition in test [1] is -1.1%; in test [2], 1.21%; in test [3], 0.25%.

As to `CC(C)(C)c1ccc(NC(=O)c2ccc(CN3CCCN(Cc4cccc(O)c4)CC3)cc2)cc1`, the inhibition in test [1] worked out at 0.52%; in test [2], 0.08%; in test [3], 2.02%.

For `CCc1ccc(O)c(-c2cc(C(=O)Nc3ccc(OC)c(Cl)c3)[nH]n2)c1`, the inhibition in test [1] is 0.23%; in test [2], 0.3%; in test [3], -7%.

`CCCCCCCN(Cc1ccc(OC(C)(C)C(=O)OCC)cc1)C(=O)Nc1ccccc1OCC`: the inhibition is -0.85% in test [1], -1.76% in test [2] and -2.13% in test [3].

As to `CN1CCC(N2CCN(Cc3cccc(-c4ccc(-c5nc6ccccc6[nH]5)cc4)c3)CC2)CC1`, the inhibition is 2.84% in test [1], 1.99% in test [2] and 0.07% in test [3].

`COc1cccc(C(=O)NCc2cccs2)c1Oc1ccccc1`: the inhibition in test [1] worked out at 13.2%; in test [2], 12.2%; in test [3], 11%.

`Cc1c(C)n(C2CCCCC2)c2ncnc(OC3CCN(CC(=O)NC4CC4)CC3)c12`: the inhibition in test [1] is -0.52%; in test [2], -3.58%; in test [3], 1.68%.

For `CCNc1cc(C(=O)N[C@@H](Cc2ccccc2)[C@H](O)CNC2CCCC2)cc(N2CCCC2=O)c1`, the results for the inhibition in test [1], in test [2] and in test [3] were 3.87%, 3.77% and 3.46%, respectively.
